Measured values reported in PubChem BioAssay (NCI).
Where “and” joins values, the source holds several entries; their conditions need not be identical. Identical values can stand only once. About 83,000 compounds went through this panel and 20% of them were active in at least one assay; those are over-represented in the sample as a whole.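 Values shown are percent growth following 48 h exposure of cells in 96-well plates to a single concentration of compound; below 10 was considered active.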 Calls of active or inactive are those of the source.

Columns and labels:
Assay in all cases: NCI-60 one-dose screen, 48 h (100 = growth as untreated, 0 = no growth, -100 = all killed)
Details in all cases: 10 µM unless noted
SR leukemia = test system: SR leukemia
RPMI-8226 leukemia = test system: RPMI-8226 leukemia
OVCAR-5 ovarian = test system: OVCAR-5 ovarian
OVCAR-4 ovarian = test system: OVCAR-4 ovarian
SK-OV-3 ovarian = test system: SK-OV-3 ovarian
IGROV1 ovarian = test system: IGROV1 ovarian
OVCAR-3 ovarian = test system: OVCAR-3 ovarian
HS 578T breast = test system: HS 578T breast
NCI/ADR-RES ovarian = test system: NCI/ADR-RES ovarian
OVCAR-8 ovarian = test system: OVCAR-8 ovarian

Measured: growth

O=C(Nc1ccccc1)Oc1c(Cl)c(Cl)c(Cl)c(Cl)c1Cl
inactive: SR leukemia 98.2% and 99.2% | RPMI-8226 leukemia 95.2% | OVCAR-5 ovarian 95.3% and 87.5% | OVCAR-4 ovarian 111% and 91.9% | SK-OV-3 ovarian 102% and 90.5% | IGROV1 ovarian 95.2% and 96.3% | OVCAR-3 ovarian 96.9% and 104% | HS 578T breast 91.6% | NCI/ADR-RES ovarian 103% and 96.6%

CCC(=O)Sc1ccccc1C(=O)Nc1ccc(Cl)cc1
inactive: SR leukemia 26.3% | RPMI-8226 leukemia 35% | OVCAR-8 ovarian 78.8% | OVCAR-5 ovarian 110% | OVCAR-4 ovarian 44.5% | SK-OV-3 ovarian 87.3% | IGROV1 ovarian 71.2% | OVCAR-3 ovarian 39.9% | NCI/ADR-RES ovarian 52.6%

Cn1c2ccccc2c2nnc(N/N=C/c3ccccn3)nc21
inactive: OVCAR-8 ovarian 23.9% | OVCAR-5 ovarian 40.6% | OVCAR-4 ovarian 24.4% | OVCAR-3 ovarian 23.5%
active: SR leukemia 8.61% | RPMI-8226 leukemia -14.2% | SK-OV-3 ovarian -11.1% | IGROV1 ovarian 4.97% | NCI/ADR-RES ovarian 6.51%

O=[N+]([O-])c1ccc(N=Nc2ccc(O)cc2O)cc1
inactive: SR leukemia 16.6% | RPMI-8226 leukemia 43% | OVCAR-5 ovarian 107% | OVCAR-4 ovarian 48.4% | SK-OV-3 ovarian 87% | IGROV1 ovarian 76.5% | OVCAR-3 ovarian 54.8% | HS 578T breast 51.8% | NCI/ADR-RES ovarian 52.6%

O=C1c2ccccc2C(=O)N1c1ccccc1
inactive: SR leukemia 85.7% | RPMI-8226 leukemia 119% | OVCAR-5 ovarian 107% | OVCAR-4 ovarian 105% | SK-OV-3 ovarian 99.1% | IGROV1 ovarian 105% | OVCAR-3 ovarian 108% | HS 578T breast 119% | NCI/ADR-RES ovarian 105%

CC(C)c1ccc2nc3ccc(C(=O)NCCN4CCN(c5ccccc5)CC4)cn3c(=O)c2c1
inactive: SR leukemia 51.7% | RPMI-8226 leukemia 20.5% | OVCAR-5 ovarian 91.1% | OVCAR-4 ovarian 63.9% | SK-OV-3 ovarian 93.4% | IGROV1 ovarian 78.7% | OVCAR-3 ovarian 77.5% | HS 578T breast 59.2% | NCI/ADR-RES ovarian 32.2%

O=C1c2ccccc2C(=O)c2sc(Nc3cccc(Cl)c3)nc21
inactive: SK-OV-3 ovarian 86.9%
active: SR leukemia 2.67% | RPMI-8226 leukemia 2.31% | OVCAR-5 ovarian -67.4% | OVCAR-4 ovarian -9.21% | IGROV1 ovarian 0.883% | OVCAR-3 ovarian -34.3% | HS 578T breast -8.09% | NCI/ADR-RES ovarian -16.9%

CC1OC(OC2C(OC3CCC4(C)C(CCC5(C)C4CC=C4C6CC(C)(C)CCC6(CO)C(O)CC45C)C3(C)C)OC(C(=O)O)C(OC3OC(COC4OC(CO)C(O)C(O)C4O)C(O)C(O)C3O)C2O)C(O)C(O)C1O (configuration not stated)
active: SR leukemia -44.2% | RPMI-8226 leukemia -23.5% | OVCAR-8 ovarian -51.8% | OVCAR-5 ovarian -64% | OVCAR-4 ovarian -84.3% | SK-OV-3 ovarian -83.4% | IGROV1 ovarian -81.6% | OVCAR-3 ovarian -50.7% | NCI/ADR-RES ovarian -68%

Oc1ccc(/C=N/NC(=S)Nc2ccccc2)nc1
active: SR leukemia -22.7% | RPMI-8226 leukemia 6.99% | NCI/ADR-RES ovarian 3.65%
inactive: OVCAR-8 ovarian 15.2% | OVCAR-5 ovarian 34.1% | SK-OV-3 ovarian 18.9% | IGROV1 ovarian 23.2% | OVCAR-3 ovarian 20% | HS 578T breast 88.5%

C[N+](C)=c1ccc2nc3c(cc(NCCCNc4cc5oc6cc(=[N+](C)C)ccc-6nc5c5ccccc45)c4ccccc43)oc-2c1
inactive: OVCAR-5 ovarian 68.5% | SK-OV-3 ovarian 90.1% | IGROV1 ovarian 19.1%
active: SR leukemia 6.05% | RPMI-8226 leukemia 2.21% | OVCAR-8 ovarian -5.6% | OVCAR-4 ovarian -100% | OVCAR-3 ovarian -54.5% | NCI/ADR-RES ovarian 6.53%

COC(=O)c1nc(=S)[nH]c(C(=O)OC)c1C(=O)c1ccccn1
inactive: RPMI-8226 leukemia 52.8% | OVCAR-8 ovarian 20.6% | OVCAR-5 ovarian 57.9% | OVCAR-4 ovarian 25.3% | SK-OV-3 ovarian 63.2% | IGROV1 ovarian 24.5% | OVCAR-3 ovarian 34.5%
active: SR leukemia -3.79% | NCI/ADR-RES ovarian 7.03%

O=C(Oc1cccc2cccnc12)c1ccccc1
inactive: SR leukemia 43.7% | RPMI-8226 leukemia 83.3% and 113% | OVCAR-8 ovarian 84.9% and 98.6% | OVCAR-5 ovarian 105% and 107% | OVCAR-4 ovarian 84.6% and 116% | SK-OV-3 ovarian 106% | IGROV1 ovarian 113% | NCI/ADR-RES ovarian 87% and 106%
7.19% (active) and 115% (inactive): OVCAR-3 ovarian

Nc1nc(N)c2c(ccc3c2ccn3Cc2cccc([N+](=O)[O-])c2)n1
active: OVCAR-8 ovarian -54.4% | OVCAR-5 ovarian -96.9% | OVCAR-4 ovarian -79.2% | SK-OV-3 ovarian -100% | IGROV1 ovarian -90% | OVCAR-3 ovarian -93.9%
inactive: SR leukemia 110% | RPMI-8226 leukemia 19.4% | NCI/ADR-RES ovarian 22.5%
